Data from PubChem BioAssay AID504652 (National Center for Advancing Translational Sciences (NCATS), 2011).
Among all 360,000 compounds or so, about 11,000 (3.1%) were called active. Cut-off read from the data, not from the text of the source: active = activity change below about -30%; inactive = the rest. What follows is part of a selection rich in actives, with near analogues and random picks from the rest.

molecular target: D(1A) dopamine receptor (Homo sapiens) (UniProt P21728); assay: Antagonist of Human D 1 Dopamine Receptor: qHTS; details: HEK293 TREx D1 cells, calcium flux, dopamine EC80; at 10 µM; hits give low values
In short: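 Antagonism measured as reduced calcium response to an EC80 dopamine addition following 180 s compound pre-read; cells were inducible HEK293 Trex D1 plated overnight at 30 C, read kinetically at 1 cycle/sec.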
% is set by controls: 0 for no effect and ±100 for the full control effect.

Sequence of D(1A) dopamine receptor (Homo sapiens) (P21728 whole entry, looked up): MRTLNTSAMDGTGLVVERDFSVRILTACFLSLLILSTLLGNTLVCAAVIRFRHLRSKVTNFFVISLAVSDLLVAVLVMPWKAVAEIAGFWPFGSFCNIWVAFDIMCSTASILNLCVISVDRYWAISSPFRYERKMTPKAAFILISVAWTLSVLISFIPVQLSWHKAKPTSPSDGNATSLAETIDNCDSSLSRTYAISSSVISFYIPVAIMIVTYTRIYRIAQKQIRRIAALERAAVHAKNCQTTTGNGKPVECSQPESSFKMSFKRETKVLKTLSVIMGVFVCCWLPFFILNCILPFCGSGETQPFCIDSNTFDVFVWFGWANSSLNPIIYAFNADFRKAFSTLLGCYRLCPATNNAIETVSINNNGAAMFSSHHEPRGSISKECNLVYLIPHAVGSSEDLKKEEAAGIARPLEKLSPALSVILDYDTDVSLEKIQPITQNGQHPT

Activity change, negative = inhibition, inactive:
Cc1nn(-c2ccccc2)c(C)c1NC(=O)COC(=O)c1cc(Cl)ccc1O -7%, Cc1cccc(NC(=O)Cn2c(=O)n(CCC(C)C)c(=O)c3cccnc32)c1 38.2%, Cc1cc(C)cc(NC(=O)Cn2nc(N3CCN(c4ccccc4)CC3)ccc2=O)c1 25.5%, CC1CCN(S(=O)(=O)c2ccc3ncn(CC(=O)N(C)C4CCCCC4)c(=O)c3c2)CC1 -7.06%, COc1ccc(C(F)(F)F)cc1NC(=O)c1sc2nc(-c3cccs3)ccc2c1N -1.54%, COc1cccc(NC(=O)Cn2c(=O)cc(C)c3c(C)nn(-c4cccc(F)c4)c32)c1 11.7%, CCCCS(=O)(=O)c1oc(-c2cccs2)nc1S(=O)(=O)c1ccccc1 11.6%, COc1ccc(OCC(=O)OCCN(C)C)cc1 -9.23%, COc1ccccc1CNC(=O)C(Cc1ccccc1)NS(=O)(=O)c1ccc2c(c1)oc(=O)n2C (stereo not drawn) 3.15%, Cn1c(Nc2ccccc2)cc(=O)n(C)c1=O 4.71%, O=C(Cn1cnc2c(oc3ccccc32)c1=O)Nc1ccc(OC(F)(F)F)cc1 17.3%, COCCNCCOCCOc1cccc(OC)c1 12.6%, Oc1ccccc1-c1nc(/C=C/c2ccc(F)cc2)no1 3.54%, CCc1ccc(-c2nn(-c3ccccc3)cc2CSC(=N)N)cc1 46%, Cc1cccc(N2CCN(S(=O)(=O)c3ccc4[nH]c5c(c4c3)CCCCC5)CC2)c1C 0.754%, Cc1cccc(NC(=O)Cn2c(=O)n(Cc3ccccc3)c(=O)c3c(C)c(C)sc32)c1 -0.708%, NS(=O)(=O)c1ccc(NC(=O)C(=O)Nc2ccc3nc4n(c(=O)c3c2)CCCCC4)cc1 -3.24%, Cc1cc(O)c(C(c2ccccc2)N2CCN(c3ccccc3F)CC2)c(=O)n1Cc1ccco1 (stereo not drawn) -28.1%, O=C(COC(=O)c1cccc(Cl)c1)Nc1ccc2[nH]c(=O)[nH]c2c1 2.99%, Cn1c(CC(=O)NNC(=O)c2ccccc2F)nc2ccccc21 -11.4%, CC(=O)N1CCc2cc(Br)cc(S(=O)(=O)CCC(=O)NCCc3ccc(Cl)cc3)c21 -8.71%, COc1ccc(NC(=O)Cn2c(=O)n(Cc3ccc(C(=O)NCc4ccccc4Cl)cc3)c(=O)c3ccccc32)cc1 -5.19%, Cc1ccc2[nH]cc(CCNC(=O)c3ccc([N+](=O)[O-])cc3)c2c1 -29.3%, CC(C)c1ccc(NC(=O)NC2CCCCC2)cc1 -4.57%, NC(=O)C1(C(N)=O)OC1c1ccc(Cl)cc1Cl (stereo not drawn) -18.1%, Cc1cn(C)c(CC(=O)NCc2ccccc2)c1C(=O)O 0.691%, Cc1cccc(C(=O)Nc2ccc(-c3nc4ncccc4o3)cc2C)c1 -4.33%, COc1cccc(C(=O)NCCS(=O)(=O)NCC2CCCO2)c1 (stereo not drawn) 28.7%, COc1ccc(NC(=O)CSc2nc3ccccc3[nH]2)cc1 7.52%, O=C(CSc1nccn1-c1ccc(F)cc1)Nc1cccc2ccccc12 43.1%, Cc1ccc(S(=O)(=O)N(CC(=O)Nc2ccc(Cl)cc2Cl)c2ccccc2C)cc1 -14.7%, Cc1c(C(=O)NCC2CCCO2)sc2nc(-c3ccccc3)cn12 (stereo not drawn) 2.03%, Cc1ccc(Cn2c(CCCNC(=O)C3CCCCC3)nc3ccccc32)cc1 10.5%, Oc1ccc(Cl)cc1C1C=C(c2ccc3c(c2)OCO3)NC(c2c(F)cccc2Cl)N1 (stereo not drawn) -6.98%, CC(=O)c1c(C)n(S(=O)(=O)c2ccc(Cl)cc2)c2ccc(NS(=O)(=O)c3ccc(Cl)cc3)cc12 0.214%, COc1cc(NS(=O)(=O)c2ccc(NC(=S)NC(=O)c3ccc(Br)cc3)cc2)ncn1 -8.88%, CCOc1ccc(NC(=O)c2c(NC(=O)Cc3ccccc3)sc3c2CCCCC3)cc1 0.456%, COc1ccc2cc(CNc3ccc(OC)c(OC)c3)c(=O)n(CC(=O)Nc3ccccc3F)c2c1 -14.2%, Cc1nc(SCCOc2ccc(Cl)cc2)[nH]c(=O)c1Cc1ccccc1 -8.51%, Nc1ncc(S(=O)(=O)Nc2ccc(OC(F)(F)F)cc2)cn1 18%, CC(=O)c1sc(N2C(=O)c3oc4ccccc4c(=O)c3C2c2ccc(C)cc2)nc1C (stereo not drawn) 1.92%, O=C(CC1Oc2ccccc2NC1=O)NCc1ccc(F)cc1 (stereo not drawn) -2.49%, CC(Sc1oc(-c2ccco2)nc1S(=O)(=O)c1ccc(Br)cc1)c1ccccc1 (stereo not drawn) 6.94%, CCN(C(=O)CN1C(=O)/C(=C/c2ccc(F)cc2)SC1=S)C1CCS(=O)(=O)C1 (stereo not drawn) 6.56%, COc1ccc(CNC(=O)c2ccc3c(O)c(S(=O)(=O)c4ccccc4)c(=O)[nH]c3c2)cc1 5.97%, CCOc1cccc(NC(=O)CSc2ncc(-c3ccc(Cl)cc3)[nH]2)c1 -2.12%, COC(=O)C1=CN(Cc2ccc(OC)cc2)C=C(C(=O)OC)C1c1ccc(O)c(OC)c1 11.1%, CCC(=O)c1ccc(OCC(=O)Nc2ccc(N3CCCCC3)cc2)cc1 16.6%, CCc1ccc(S(=O)(=O)Nc2cc3c(C(=O)OCc4ccccc4)c(C)oc3c3ccccc23)cc1 7.58%, COc1ccc(CCn2cc3c(c2-c2ccc(Br)cc2)c(=O)n(C)c(=O)n3C)cc1OC 2.27%, CCCn1c(=N)n(CC(O)COc2ccccc2OC)c2ccccc21 (stereo not drawn) -15%, Cc1cc(C)cc(OC(C)C(=O)Nc2nc3c(s2)CCCC3)c1 (stereo not drawn) 3%, CNC(=O)c1[nH]cnc1C(=O)N[C@@H](CC(C)C)C(=O)OC(C)(C)C -1.57%, Cc1cccc(-n2ncc(C(=O)N3CCc4ccccc4C3)c2C2CCN(C(=O)OC(C)(C)C)CC2)c1 7.17%, Cc1cccc(NC(=O)C2CCN(S(=O)(=O)c3c(C)noc3/C=C/c3ccco3)CC2)c1 -5.72%, CCCSc1ncc(Cl)c(C(=O)Nc2sc3c(c2C(=O)NCCOC)CCCC3)n1 3.43%, O=S(=O)(Nc1cc(S(=O)(=O)N2CCOCC2)ccc1N1CCCC1)c1cccs1 -6.97%, CC(=O)c1cccc(NC(=O)CSc2nc3c(c(=O)[nH]2)CCC3)c1 -6.03%, COc1ccc(NC(=O)NC(C)c2c(-n3cccc3)sc(C)c2C)cc1OC (stereo not drawn) -6.54%, Cc1oc2ncnc(N3CCCCC3)c2c1C(=O)N1CCN(c2cccc(Cl)c2)CC1 -0.886%, CCN1CCN(CCCNC(=O)c2cnn(-c3ccc(C)cc3C)c2C2CCN(C(=O)OC(C)(C)C)CC2)CC1 6.05%, COc1ccc(C(CNC(=O)COc2ccc([N+](=O)[O-])cc2)N2CCCCC2)cc1 (stereo not drawn) 6.98%, COc1cc(NC(=O)Cn2c(=O)n(Cc3ccco3)c(=O)c3oc4ccccc4c32)cc(OC)c1 8.05%, Cc1c(C)n(Cc2ccc(Cl)cc2)c2ccc(C(=O)N3CCN(c4ccccc4F)CC3)cc12 -18.2%, CCOc1ccccc1CNCc1c(C(=O)O)c(C)n(Cc2ccc(C)cc2)c1C 0.5%, CC(C)c1ccc(NC(=O)Cn2ncc3ccccc32)cc1 -8.47%, COc1ccc(C)cc1-n1c(-c2ccc(C)cc2)cc2c1CC(C)(C)CC2=O 12.6%, CC(=O)c1ccc(NC(=O)CSc2nc(-c3ccccc3F)nc3c2c(=O)n(C)c(=O)n3C)cc1 -0.158%, O=C(NC1CCN(Cc2ccccc2)CC1)c1ccc(Oc2cc(Cl)cc(Cl)c2)o1 -10.1%, COC(=O)C1(C)NC(c2ccc(C)cc2)C2C(=O)N(c3ccc(F)cc3)C(=O)C21 (stereo not drawn) -8.61%, O=C(Cn1cnc2c(cnn2-c2ccccc2)c1=O)NCc1ccccc1 5.27%, CCOC(=O)c1c(C)[nH]c(CCC(=O)NCCCN2CCN(c3cc(C)ccc3C)CC2)c1C -11.7%

Activity change, negative = inhibition, active:
Cc1cc(Cl)c(S(=O)(=O)Nc2ccc3c(c2)OCCO3)cc1OCC(N)=O -35.2%, N#Cc1cccc(Nc2c3c(nc4ccccc24)CCCC3)c1 -36.2%, O=C(NC1CCN(Cc2ccccc2)CC1)c1cc(Br)c(Br)[nH]1 -71.3%, COc1cccc(/C=C2\Sc3ccc(C(=O)NCC4CCCO4)cc3N(C)C2=O)c1 (stereo not drawn) -38%, CCn1cc(C(=O)NCc2ccc3c(c2)OCO3)c2cc(OC)c(OC)cc2c1=O -40.7%, O=S(=O)(c1ccccc1)N(Cc1cccc(F)c1)c1ccccc1 -30.7%, COc1ccccc1CSc1ncc(-c2ccc([N+](=O)[O-])cc2)[nH]1 -37.4%, Cc1cc(C(=O)N/N=C/c2ccc(O)c([N+](=O)[O-])c2)c(C)n1-c1ccc(F)cc1 -30%, O=C(NCc1ccc(Cl)cc1)c1cc2c(nc3sccn32)s1 -58.9%, COc1cc(OC)c(NC(=O)c2cnc(N3CCCC3)nc2C)cc1Cl -35.8%, COc1ccc(Cl)cc1NC(=O)CCn1c(=O)c2cccn2c2ccccc21 -35%, Cc1ccc(S(=O)(=O)NCc2nc3ccccc3c(=O)n2N)cc1 -32.4%, Cn1c(=O)oc2cc(S(=O)(=O)N3CCC(C(=O)Nc4ccc(OC(F)(F)F)cc4)CC3)ccc21 -36.4%, Cc1ccc(C(C[N+](=O)[O-])c2c(C)cc3ccccn23)cc1 (stereo not drawn) -51.3%, Cc1cccc2c1-c1sc(C(=O)NCCCN3CCc4ccccc4C3)cc1CO2 -31.8%, CC(=O)Nc1cccc(OCC(=O)/C=C2\N(C)c3ccccc3C2(C)C)c1 -35.4%
